# Test results taken from PubChem BioAssay AID624337 (National Center for Advancing Translational Sciences (NCATS), 2012).
# Results filed as inconclusive are left out. Activity calls are given as the source filed them. Calls follow the shape of the dose curve; as a rule, active = well fitted curve in the direction sought with a large enough effect; inconclusive = small, poorly fitted or top-dose-only effect; inactive = flat fitted curve, though single readings scatter.
# Assay: Quantitative high throughput screen for delayed death inhibitors of the malarial parasite plastid: Hit Validation with Dd2 at 96hr using Flow Cytometry
# Conditions: P. falciparum Dd2 growth; parasitemia, lower = inhibition: at 50 µM (top of the series)
# From the text: The goal of this screen is to discover new antimalarial compounds that act by inhibiting the development of the apicoplast organelle in the malarial parasite Plasmodium falciparum. Some antibiotics, such as azithromycin and tetracycline, are known to interfere with the apicoplast translational machinery, and have a potent antimalarial effect. […] We developed a cell-based quantitative high throughput screen that leverages this "delayed death" phenotype to enrich for compounds that target the apicoplast. To detect small molecules that cause the delayed death phenotype, erythrocytes infected with firefly luciferase-expressing parasites were incubated with compounds for either one or two generations, corresponding to 48 and 96 hours, respectively. Growth inhibition was detected by a decrease in luciferase activity. Compounds that inhibited parasite growth in the second generation at least five-fold more potently than in the first generation were defined as delayed death inducing. These compounds were selected for confirmatory screening using a flow cytometry based assay. This hit validation assay used the Dd2 cell line and measured at 96 hours. NIH Molecular Libraries Probe Production Network [MLPCN] NIH Chemical Genomics Center [NCGC] MLPCN Grant: R21 NS059500 Assay Provider: David Fidock and Eric Ekland, Columbia University
# Test compounds were diluted in 20 microliters of complete media (RPMI 1640 with 0.5% w/v Albumax (GIBCO), 24 mM sodium bicarbonate (Sigma) and 10 ug/mL gentamycin (Gibco)) in clear 384-well plates (Greiner). All liquid handling was conducted using a Bio Tek Precision 2000 pipetting system. Twenty microliters of infected erythrocytes, 0.2% parasitemia (for 48 hour time points) or 0.1% parasitemia (for 96 hour time points) were added to the compound dilutions (1% hematocrit, final concentration; 40 microliters, total culture volume). The assay plates were incubated for 48 hours, or 96 hours, at 37 masculine C in a humidified chamber (Billups- Rothenberg, Del Mar, CA, USA), gassed with 5%CO2/5%O2/ 90%N2. After two generations (96 hours), 5 microliters of culture were harvested and transferred to a second 384 well plate for fluorescent staining. Samples were stained with 30 microliters of 2 x SYBR Green I (Invitrogen) and 150nM MitoTracker Deep Red (Invitrogen) diluted in 0.9% NaCl, 0.2% dextrose (Baxter) supplemented with 2.5% Fetal Calf Serum (Gibco) (saline/FCS). Mature erythrocytes lack nuclei and mitochondria, therefore only parasitized erythrocytes retain the SYBR Green I and MitoTracker Deep Red. After 30 minutes at 37 masculine C, the stained cells were diluted in an additional 60 microliters of saline/FCS. The samples were harvested directly from the 384 well plate using a Hypercyt High Capacity Flow Platform (Intellicyt) paired with a C6 Flow Cytometer (Accuri). The flow cytometry files were analyzed using FlowJo software (FlowJo).
Compound,Potency,"parasitemia, lower = inhibition"
CCCCN(CCCNC(=O)C1CCN(C(=O)c2cc3sccc3n2C)CC1)Cc1ccccc1,0.389 µM (active),
Cc1ccc(S(=O)(=O)Nc2ccc(C(=O)Nc3ccncc3)cc2)cc1,14 µM (active),
c1csc(CNc2ncnc3nc[nH]c23)c1,31.3 µM (active),
CCOc1ccc(S(=O)(=O)Nc2cc(S(=O)(=O)N(CC)CC)ccc2N2CCCC2)cc1,13.9 µM (active),
COc1ccc2cc3cc(C(=O)Nc4ccc5c(c4)OCO5)oc3nc2c1,24.9 µM (active),
COc1ccccc1N1CCN(CCC(=O)Nc2ccc(F)cc2)CC1,8.91 µM (active),
N#Cc1cccc(NC(=O)Cn2c3[n+](c4ccc(C(F)(F)F)cc42)CCCCC3)c1,0.424 µM (active),
COc1cccc(CN2CCN(c3nc4nonc4nc3N3CCCCC3)CC2=O)c1,5.78 µM (active),
Cc1sc2nc[nH]c(=O)c2c1-c1ccc(Cl)cc1,9.78 µM (active),
Cc1c(F)c(N2CCNC(C)C2)cc2c1c(=O)c(C(=O)O)cn2C1CC1 (configuration not stated),0.479 µM (active),
O=C(CNC(=O)C1CCCCC1)OC(C(=O)c1ccccc1)c1ccccc1 (configuration not stated),,0.991 (active)
CC1=Nc2cc(C(=O)N3CCCC3)ccc2Sc2ccc(C)cc21,,0.0412 (active)
CC(=O)NC[C@@H]1CN(c2ccc(N3CCOCC3)c(F)c2)C(=O)O1,18 µM (active),
COc1ccc(C(=O)N2CCN(S(=O)(=O)c3ccc(C)cc3C)CC2)cc1OC,29.7 µM (active),
CCC(=O)OC1C(N(C)C)CC(C)O[C@H]1O[C@H]1[C@H](C)[C@@H](O[C@H]2CC(OC)[C@@H](O)C(C)O2)[C@H](C)C(=O)O[C@@H](CC)[C@](C)(O)[C@@H](O)[C@H](C)C(=O)[C@@H](C)C[C@]1(C)O (some centres not stated),4.56 µM (active),
O=C(c1ccc([N+](=O)[O-])cc1)n1nc(-c2ccccc2)nc1NCc1ccc(F)cc1,24.6 µM (active),
Cc1ccc(-n2c(-c3ccc(Cl)cc3)c[n+]3c2CCC3)cc1,0.0825 µM (active),
COc1ccc(NC(=S)N2CCC(Cc3ccccc3)CC2)cc1OC,,0.714 (active)
CCCc1c(CC)c(=N)c2ccccc2n1C,0.113 µM (active),

Compound,Potency,"parasitemia, lower = inhibition"
CC(C)C(=O)NCCSc1c[nH]c2ccccc12,5.01 µM (active),
CN(C)c1ccc(CN(C(=O)c2ccccc2Br)C2CCS(=O)(=O)C2)cc1 (configuration not stated),29.1 µM (active),
CCOc1ccc(C(=O)Nc2ccc(N3CCN(C)CC3)cc2)cc1,,0.471 (active)
CCOc1ccc(NC(=O)C[n+]2ccc(N(C)C)cc2)cc1,0.121 µM (active),
O=C(CSc1ccc(-c2cccnc2)nn1)Nc1ccccc1C(F)(F)F,6.51 µM (active),
Brc1cccc(OCCCCN2CCCCC2)c1,2.79 µM (active),
COCCNC(=O)c1cccc(OC2CCN(Cc3cccc(SC)c3)CC2)c1,inactive,
COc1ccc(CNC(=O)C2CCC(CNS(=O)(=O)c3cccc4cccnc34)CC2)cc1 (configuration not stated),38.9 µM (active),
CO[C@@H]1[C@@H](OC2OC(C)C(OC3CC(C)(O)C(OC(=O)CC(C)C)C(C)O3)C(N(C)C)C2O)[C@@H](CC=O)C[C@@H](C)C(=O)/C=C\C2O[C@H]2C[C@@H](C)OC(=O)C[C@H]1OC(C)=O (some centres not stated),0.0981 µM (active),
CCOC(=O)c1ccc2c(c1)n(CC)c(/C=C/N(C)c1ccccc1)[n+]2CC,0.185 µM (active),
COc1ccc(Nc2nnc(-c3ccc(C)cc3)c3ccccc23)cc1C(=O)N1CCCCC1,25.7 µM (active),
CCc1nc(SCC(=O)Nc2ccc(N(C)C)cc2)n[nH]1,15.1 µM (active),
CCCCOc1ccc(N2C(N)=NC(N)=NC23CCCCC3)cc1,4.34 µM (active),
Clc1ccc(-c2c[n+](Cc3ccc(Cl)cc3Cl)c3n2CCCCC3)cc1,0.244 µM (active),
O=C(Nc1ccccc1N1CCOCC1)c1cccc(S(=O)(=O)N2CCOCC2)c1,10.6 µM (active),
COc1ccc2c(ccc[n+]2CC(=O)c2ccccc2)c1,5.18 µM (active),
Cc1ccc(CN2CCC(n3nccc3NC(=O)c3ccccc3C)CC2)o1,12.8 µM (active),
CCCCN(CCCNC(=O)c1ccc(CS(=O)(=O)c2ccc(OC)cc2)o1)Cc1ccccc1,1.66 µM (active),
